Results on 24 compounds are retold here after PubChem BioAssay (NCATS).

The structures appear in SMILES notation. Several values for one entry are separate records, joined by “and”; a condition that tells them apart may be missing. Equal values may be shown once. Results filed as inconclusive are left out. A number with no mark means an inactive call. Activity calls are given as the source filed them. Calls follow the shape of the dose curve; as a rule, active = well fitted curve in the direction sought with a large enough effect; inconclusive = small, poorly fitted or top-dose-only effect, or another doubt; inactive = no such curve, though single readings can be large; an effect the other way counts as inactive or inconclusive.

The target in assay [1] is Cellular tumor antigen p53 (Homo sapiens) (UniProt P04637). The experiment in a line: Primary qHTS for small molecule compounds that upregulate eGFP-tagged delta133p53alpha (in N-terminal) cells. (AID 2060322).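 Also: cells pre-induced with doxycycline then dosed without doxycycline; series mostly up to about 56 µM; 0% = DMSO vehicle and 100% = reference activator; nearly all actives have a fitted effect of over 75% in size.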 Conditions: NCI-H358 eGFP-delta133p53alpha fluorescence, 24 h; activation: active compounds read high. In outline:
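NCI-H358 cells pre-induced 24 h with 10 ng/ml doxycycline for eGFP-delta133p53alpha, plated dox-free and exposed 24 h at 37C to titrated compounds. Fixed, Hoechst-stained; gated GFP peak intensity by laser scanning cytometry, normalized to DMSO (0%) and 57.5 uM 5-azacytidine (100%).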
A general note: Quantitative high-throughput screening tests each substance at several concentrations.

Assay [2] is described as follows: BET inhibitor-based combinations targeting novel dependencies in MECOM-rearranged (r) AML: OCI-AML3 cell line (AID 2202232). Also: nearly all actives have a fitted effect of over 35% in size. Also: potency is read from the fitted curve at half-maximal effect.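 As to viability (% of control): series mostly up to about 46 µM; plate controls were DMSO vehicle wells for no effect and wells without cells for full effect.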 To be noted: Potency: OCI-AML3 viability. In outline:
(§1)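 A 48 hr incubation preceded viability reading by CellTiter-Glo, with 15 min room-temperature development. Dose series had 11 points; normalization used DMSO and empty wells; AUC was computed and mean-centered per line as Z-AUC.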

A short description of assay [3]: BET inhibitor-based combinations targeting novel dependencies in MECOM-rearranged (r) AML: MV-4-11 cell line (AID 2202233). Also: nearly all actives have a fitted effect of over 45% in size. Also: potency is read from the fitted curve at half-maximal effect.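 As to viability, % of control: plate controls were DMSO for no effect and blank wells for full effect.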 In outline: (§2)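 Each compound is tested in an 11-point concentration series against 500 seeded cells/well for 48 hr. The luminescent viability signal is normalized to DMSO and blank wells, then reduced to AUC and a cell-line-centred Z-AUC.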
Assay [4] is described as follows: BET inhibitor-based combinations targeting novel dependencies in MECOM-rearranged (r) AML: HNT-34 cell line (AID 2202234). Also: nearly all actives have a fitted effect of over 35% in size. Also: potency is read from the fitted curve at half-maximal effect.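 As to viability (% of control): plate controls were vehicle wells for no effect and cell-free wells for full effect.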 In outline:
as §2

Assay [5] can be described thus: BET inhibitor-based combinations targeting novel dependencies in MECOM-rearranged (r) AML: UCSD-AML1 cell line (AID 2202235). Also: nearly all actives have a fitted effect of over 40% in size. Also: potency is read from the fitted curve at half-maximal effect.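 As to viability (% of control): series mostly up to about 46 µM; plate controls were DMSO vehicle wells for no effect and blank wells for full effect.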 In outline:
as §2

Assay [6] is described as follows: BET inhibitor-based combinations targeting novel dependencies in MECOM-rearranged (r) AML: AML-191 cell line (AID 2202236; also: nearly all actives have a fitted effect of over 35% in size; also: potency is read from the fitted curve at half-maximal effect;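 as to viability (% of control): plate controls were vehicle wells for no effect and wells without cells for full effect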). In outline: as §1
Assay [7] can be described thus: BET inhibitor-based combinations targeting novel dependencies in MECOM-rearranged (r) AML: AML-194 cell line (AID 2202237;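 also: plate controls were vehicle wells for no effect and wells without cells for full effect; nearly all actives have a fitted effect of over 40% in size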). In outline: as §1
Assay [8] in a line: BET inhibitor-based combinations targeting novel dependencies in MECOM-rearranged (r) AML: SET-2 cell line (AID 2202231). Also: nearly all actives have a fitted effect of over 35% in size. Also: potency is read from the fitted curve at half-maximal effect.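 As to viability: plate controls were DMSO treated cells for no effect and wells without cells for full effect.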 To be noted: SET-2 AML cells viability, CellTiter-Glo luminescence, 48 h; viability: active compounds read low, concentration not given here. In outline: as §1
Background: ATP-based viability assays read luminescence as a measure of living cells.

Sequence of Cellular tumor antigen p53 (Homo sapiens) (P04637 whole entry, looked up): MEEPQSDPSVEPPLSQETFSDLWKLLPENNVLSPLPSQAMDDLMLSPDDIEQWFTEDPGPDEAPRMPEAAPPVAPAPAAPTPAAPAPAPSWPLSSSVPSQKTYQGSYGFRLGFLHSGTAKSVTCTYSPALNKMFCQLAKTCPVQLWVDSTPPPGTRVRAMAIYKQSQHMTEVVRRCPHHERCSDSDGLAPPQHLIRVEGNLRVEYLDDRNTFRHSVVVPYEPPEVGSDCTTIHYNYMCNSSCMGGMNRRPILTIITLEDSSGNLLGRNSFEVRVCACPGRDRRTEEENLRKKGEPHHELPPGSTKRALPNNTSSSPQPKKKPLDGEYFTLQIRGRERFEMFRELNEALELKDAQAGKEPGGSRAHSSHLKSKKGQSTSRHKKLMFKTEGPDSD

`Cc1c(C)c2c(c(C)c1O)CCC(C)(COc1ccc(CC3SC(=O)NC3=O)cc1)O2` (configuration not stated): the activation in assay [1] is -7.34%. For the same compound, the Potency entry in assay [2], in assay [3], in assay [5], in assay [6] and in assay [7] was “inactive” in each case. Besides, the Potency in assay [4] was 18.6 µM (active).

Consider `CCCCC(=O)O[C@]1(C(=O)CO)[C@@H](C)C[C@H]2[C@@H]3CCC4=CC(=O)C=C[C@]4(C)[C@@]3(F)[C@@H](O)C[C@@]21C`, for which the activation in assay [1] is 8.12%. For the same compound, the viability – broadly, a read-out of living cells in per cent, often relative to untreated cells – in assay [8] was 109%. The figures for the Potency in assay [4] and in assay [6] were 14.8 µM (active) and 0.0132 µM (active), respectively.

As to `COC(=O)C1=C(C)NC(C)=C(C(=O)OCCN2CCN(C(c3ccccc3)c3ccccc3)CC2)C1c1cccc([N+](=O)[O-])c1` (configuration not stated), the activation in assay [1] was -17.6%. The Potency is 20.9 µM (active) in assay [2], 18.6 µM (active) in assay [3], 23.5 µM (active) in assay [4] and 26.3 µM (active) in assay [6]. In addition, in assay [5], the Potency result was “inactive”.

As for `Oc1cccc(-c2nc(N3CCOCC3)c3oc4ncccc4c3n2)c1`, the activation in assay [1] is 27.8%. Besides, the values for the Potency in assay [2] and in assay [3] were 0.0661 µM (active) and 0.0525 µM (active), respectively.

Regarding `COC(=O)C[C@](O)(CCCC(C)(C)O)C(=O)O[C@@H]1C(OC)=C[C@]23CCCN2CCc2cc4c(cc2[C@H]13)OCO4`, in assay [1], the activation is -1.17%. For the same compound, the Potency in assay [8] was 0.148 µM (active); in assay [4] it was 0.0417 µM (active); in assay [5], 0.0148 µM (active); in assay [6], 0.059 µM (active).

As to `CC(C)Oc1ccc2c(=O)c(-c3ccccc3)coc2c1`, the activation in assay [1] is -6.21% and -9.21% and 6.6%. In addition, the viability in assay [8] was 108%. Moreover, the Potency entry in assay [4], in assay [5] and in assay [7] was “inactive” in each case.

In the case of `CN(C)c1ccc2cc(C(=O)N[C@@H](CCCN=C(N)CCl)C(=O)NCc3ccccc3)ccc2c1`, the activation in assay [1] was 2.27%. Further, the viability in assay [8] was 99.2%. Besides, the Potency result in assay [3] and in assay [7] was “inactive” each time.

Regarding `CSc1cccc(Nc2ncc3cc(-c4c(Cl)cccc4Cl)c(=O)n(C)c3n2)c1`, the activation in assay [1] was -0.477%. In addition, the Potency entry in assay [2] is “inactive”. Besides, in assay [3], the Potency is 1.86 µM (active).

Take `Cc1ccc(NC(=O)c2cccc(N(C)C)c2)cc1NC(=O)c1ccc(O)cc1`: the activation in assay [1] was -4.71%. Besides, the viability in assay [8] is 90.3%. The Potency result in assay [5], in assay [6] and in assay [7] was “inactive” throughout.

With `CN1C(C(=O)Nc2ccccn2)=C(O)c2sc(Cl)cc2S1(=O)=O`, the activation in assay [1] is -22.9%. Also, the Potency result in assay [2], in assay [3], in assay [4], in assay [5], in assay [6] and in assay [7] was “inactive” in each case.

`COC(=O)Nc1ccc(-c2nc(N3CCOCC3)c3cnn(C4CCN(C(=O)OC)CC4)c3n2)cc1`: the activation in assay [1] was 11.3%. Moreover, the figures for the Potency in assay [2], in assay [3] and in assay [4] were 4.17 µM (active), 1.18 µM (active) and 0.742 µM (active), respectively.

As for `CCCCCCOC(=O)NC(=N)c1ccc(NCc2nc3cc(C(=O)N(CCC(=O)OCC)c4ccccn4)ccc3n2C)cc1`, the activation in assay [1] is -36.8%. In addition, the Potency in assay [2] and in assay [3] was 8.33 µM (active) throughout.

For the compound `COc1cc([C@H]2Oc3cc([C@H]4Oc5cc(O)cc(O)c5C(=O)[C@@H]4O)ccc3O[C@@H]2CO)ccc1O`, the activation in assay [1] is -20.1%. Further, the viability in assay [8] was 119%. Besides, the Potency result in assay [7] was “inactive”.

With `CN(N=O)C(=O)N[C@@H]1[C@@H](O)[C@H](O)[C@@H](CO)O[C@@H]1O`, in assay [1], the activation was -14.1%. Further, the Potency result in assay [2], in assay [3], in assay [4] and in assay [5] was “inactive” in each case.

On to `COc1ccccc1C(=O)Nc1cc2c(cc1N1CCCCC1)n(C)c(=O)n2C`, for which the activation in assay [1] was -12.3%. The viability in assay [8] is 101%. The Potency entry in assay [4], in assay [6] and in assay [7] was “inactive” each time.

Regarding `NC(=O)c1ccc(-c2nc(-c3ccc4c(c3)OCCO4)c(-c3ccccn3)[nH]2)cc1`, the activation in assay [1] is -1.5%. Also, in assay [8], the viability was 104%. Also, in assay [7], the Potency result was “inactive”.

With `CCOc1cc(N)c(Cl)cc1C(=O)NCC1CN(Cc2ccc(F)cc2)CCO1` (configuration not stated), the activation in assay [1] is -2.82% and 4.36%. Also, in assay [8], the viability is 105%. Further, the Potency entry in assay [4], in assay [5], in assay [6] and in assay [7] was “inactive” throughout.

Turning to `CC(=O)Oc1cc2c(s1)CCN(C(C(=O)C1CC1)c1ccccc1F)C2` (configuration not stated), the activation in assay [1] was 29.4%. Moreover, the viability in assay [8] was 102%. In addition, the Potency entry in assay [4], in assay [5] and in assay [7] was “inactive” throughout.

In the case of `CO[C@@H](C(=O)N1Cc2[nH]nc(NC(=O)c3ccc(N4CCN(C)CC4)cc3)c2C1)c1ccccc1`, in assay [1], the activation was 20.9%. Moreover, the Potency in assay [2] is 1.86 µM (active); in assay [3], 0.148 µM (active); in assay [4], 0.105 µM (active); in assay [5] it was 0.148 µM (active).

Turning to `COc1ccc(C[C@@H](C)[C@@H](C)Cc2ccc(OC)c(OC)c2)cc1OC`, in assay [1], the activation was 11.5%. The Potency in assay [8] and in assay [6] was 18.6 µM (active) in each case. For the same compound, the Potency result in assay [4], in assay [5] and in assay [7] was “inactive” each time.

Consider `O=P(O)(O)C(O)(Cn1ccnc1)P(=O)(O)O`, for which the activation in assay [1] is -20.1%. In addition, the viability (% of control) was 121% [at 5.12 µM] in assay [2]; 108% [at 5.12 µM] in assay [4]; 117% [at 5.12 µM] in assay [5]; 112% [at 5.12 µM] in assay [6]; 119% [at 5.12 µM] in assay [7]. Besides, the viability, % of control in assay [3] is 141% [at 5.12 µM].

For `N=C(N)c1ccc2cc(OC(=O)c3ccc(N=C(N)N)cc3)ccc2c1`, the activation in assay [1] is -10.5%. Further, in assay [8], the viability was 105%. The Potency in assay [5] and in assay [6] was 23.5 µM (active) in each case.

Turning to `COc1ccc(-c2coc3cc(O)cc(O)c3c2=O)cc1`, the activation in assay [1] is 22.8%. For the same compound, in assay [8], the viability was 45.9%. The Potency result in assay [5], in assay [6] and in assay [7] was “inactive” throughout.

Turning to `Cc1cc([C@@H](C)Nc2ccccc2C(=O)O)c2nc(N3CCOCC3)cc(=O)n2c1`, in assay [1], the activation is 14.9%. Moreover, the Potency in assay [2] is 1.32 µM (active).
